Screening results as filed in PubChem.
This is a sample that favours compounds with a hit; in the whole collection about 18% have one here.
IL-1B inflam inh: blocks inflammasome-driven IL-1 beta release; AID 743279; THP-1 LPS/ATP IL-1B secretion, AlphaLISA, 16 h; active compounds read low; activity change, % at 57.5 µM; 360,000 tested, 4.7% active; in the data active means activity change below about -50%; inconclusive means mostly about -30% to -49%
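THP-1 cells pretreated 1 hr with compounds (up to 57.5 uM final), then stimulated with LPS (250 ng/mL final) plus ATP (1.25 mM final); secreted IL-1B measured by AlphaLISA after 16 hr, decreased signal indicating inhibition.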
Six1-Eya2 blk: Six1/Eya2 interaction inhibition. Q15475+O00167. AlphaScreen GST-Six1/His-Eya2 binding, biochemical; active compounds read low. activity change, % (concentration not given with the values). 360,000 tested, 0.56% active. AID 651725; in the data active means activity change below about -65%; inconclusive means mostly about -30% to -63%
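Six1/Eya2 binding was read as AlphaScreen signal after compounds were pinned into GST-Six1 plus His-tagged Eya2 (5X stock 250/500 nM) in pH 8.0 Tris/NaCl/TCEP buffer, beads added, then incubated 1 h, 37 C, dark.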
DT40 TDP1 no CPT: qHTS for Inhibitors of human tyrosyl-DNA phosphodiesterase 1 (TDP1): qHTS in cells in absence of CPT. DT40 Tdp1-/- hTDP1 cells, no CPT, ATP luminescence, 48 h. Potency, µM (highest dose often 46.2 µM), inactives show top-dose activity change, negative = growth inhibition, usual class: inhibitors. 420,000 tested, 15% active. AID 686978, 2013; further: potency means the concentration at half of the fitted maximal effect; nearly all actives have a fitted effect of over 55% in size
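Luminescent ATP content (CellTiter-Glo) served as the growth readout. Knockout chicken DT40 cells expressing human TDP1 were exposed to compounds without camptothecin for a minimum 48 hr at 37 °C.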
CtBP-E1A inh: blocks the CtBP interaction with E1A; 340,000 tested, 0.49% active; activity change, % (test concentration not listed); AlphaScreen GST-E1A/His-CtBP binding, 1536-well; active compounds read low; AID 651724; in the data active means activity change below about -65%; inconclusive means mostly about -30% to -63%
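In 5 uL wells, 23 nL compound meets equimolar GST-E1A and His-CtBP (5X stock 125 nM each) for 2 h, 37 °C. Beads (5X, 50 ug/mL) then 1 h, 37 °C, dark.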
TDP1 block: inhibitors of human tyrosyl-DNA phosphodiesterase TDP1 | Q9NUW8 | recombinant TDP1, AlphaScreen DNA substrate cleavage | Potency, µM (top dose mostly 130 µM), for inactives: at the highest dose activity change, negative = inhibition, actives largely listed as inhibitors | 350,000 tested, 0.28% active | AID 485290; further: potency means the concentration at half of the fitted maximal effect; nearly all actives have a fitted effect of over 40% in size
Target sequence (Q9NUW8 whole entry, looked up): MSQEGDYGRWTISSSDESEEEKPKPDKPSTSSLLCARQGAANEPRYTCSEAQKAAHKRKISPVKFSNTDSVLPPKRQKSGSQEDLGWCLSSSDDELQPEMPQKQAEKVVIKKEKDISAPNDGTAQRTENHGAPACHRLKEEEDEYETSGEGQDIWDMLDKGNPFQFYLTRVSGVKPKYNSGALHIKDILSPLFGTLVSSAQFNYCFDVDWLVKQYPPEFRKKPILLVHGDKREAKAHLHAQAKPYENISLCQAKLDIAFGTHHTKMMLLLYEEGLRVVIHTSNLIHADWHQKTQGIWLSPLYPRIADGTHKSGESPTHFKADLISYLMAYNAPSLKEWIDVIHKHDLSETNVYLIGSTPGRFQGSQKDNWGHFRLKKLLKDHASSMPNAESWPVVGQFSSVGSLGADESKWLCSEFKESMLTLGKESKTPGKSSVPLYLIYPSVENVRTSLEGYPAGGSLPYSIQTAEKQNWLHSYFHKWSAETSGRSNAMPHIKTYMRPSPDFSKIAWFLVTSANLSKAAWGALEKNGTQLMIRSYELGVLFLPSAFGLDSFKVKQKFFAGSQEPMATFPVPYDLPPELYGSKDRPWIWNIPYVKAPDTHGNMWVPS
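Recombinant human Tdp1 (E. coli-expressed, 1 nM final) preincubated with compounds 15 min at room temperature, then 5'-biotin/3'-phosphotyrosine-FITC DNA substrate (15 nM final) added for 5 min. AlphaScreen beads (10 ug/ml final) added 10 min; cleavage lowers signal.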
DT40 TDP1 CPT: DT40-hTDP1 cell growth loss with CPT; 420,000 tested, 12% active; chicken DT40 Tdp1-/-;hTDP1 cells + 20 nM CPT, ATP luminescence, 48 h; AID 686979; Potency, µM (titrated, usually from 46.2 µM), for the others: at the highest dose activity change, negative = growth inhibition, hits mostly inhibitors; further: potency means the concentration at half of the fitted maximal effect; nearly all actives have a fitted effect of over 55% in size
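Chicken DT40 Tdp1-/- cells complemented with human TDP1, 400 cells/well, exposed to compounds plus 20 nM camptothecin for at least 48 h at 37 C; viability read as ATP content by CellTiter-Glo luminescence.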
The depositor's hits bear a star; ? = inconclusive; · = no result shown; [ ] = remark or other dose. Unless noted, the call rests on the fitted dose curve; in most records, active means well fitted curve in the direction sought with a large enough effect; inconclusive means small, poorly fitted or top-dose-only effect, or another doubt; inactive means no such curve, though single readings can be large; an effect the other way counts as inactive or inconclusive. On the % scale 0 is the no-effect control and ±100 the full control effect.

SMILES | IL-1B inflam inh | Six1-Eya2 blk | DT40 TDP1 no CPT | CtBP-E1A inh | TDP1 block | DT40 TDP1 CPT
Cc1ccc2nc(-c3ccc(F)cc3)c(Cc3ccccn3)n2c1 | ? | -9.7 | ? | -8.0 | · | ?
CC(=O)COc1ccc2c(C)c(-c3ccccc3)c(=O)oc2c1 | -5.9 | 3.2 | 25.9µM* | -1.4 | 1.3% | ?
O=C(Nc1cccc(S(=O)(=O)N2CCCC2)c1)[C@@H]1O[C@H](CO)[C@@H](O)[C@H]1O | -76.1* | 11.1 | -0.5% | 10.3 | · | 5.4%
COc1cc(NC(=O)c2cc([N+](=O)[O-])ccc2NC(=O)CNC2CCCCC2C)cc(OC)c1 (configuration not stated) | -19.1 | -23.7 | ? | 2.2 | · | ?
C[C@@]12C(=O)N(Cc3ccccc3)CC(=O)N1[C@H]1c3cc(Cl)ccc3OC[C@@H]1[C@@H]2c1ccccc1 | -27.9 | -9.1 | 18.4µM* | -9.5 | 2.2% | ?
CCC(c1nnnn1Cc1ccco1)N(Cc1ccccc1OC)Cc1cc2cc(C)ccc2[nH]c1=O (configuration not stated) | -12.2 | 2.9 | 23.1µM* | 6.2 | 2.0% | ?
COc1cc2c(c(OC)c1OC)-c1ccc(NC(=O)c3ccc(F)cc3)c(=O)cc1[C@@H](NC(C)=O)CC2 | 13.7 | -12.3 | 7.31µM* | · | · | 8.2µM*
COc1ccc(C[C@@H]2CN3C(=NC[C@@H]3C)N2CCNC(=O)c2ccc(C)c(Br)c2)cc1 | ? | 2.6 | 13µM* | · | 3.8% | 23.1µM*
Cc1nn(C)c2c1c(C(F)(F)F)cc(=O)n2C(C)C(=O)Nc1ccccc1F (configuration not stated) | · | · | -25.7% | · | 3.2% | ?
COc1ccc(-c2n[nH]c(=S)n2-c2ccc(C)cc2C)cc1 | 41.2 | -4.8 | ? | · | · | ?
Cc1ccc(-c2csc(-c3c(N)c(C(=O)c4ccc5c(c4)OCO5)n4ccccc34)n2)cc1 | · | · | ? | · | 2.5% | ?
COc1ccc([C@H]2CC(=O)C=C(c3ccc(CNC(=O)OC(C)(C)C)cc3)C2)cc1 | -8.2 | -5.7 | 23.1µM* | -4.4 | 0.6% | ?
Fc1ccc(/C=C2\CCCC3=C2NC(=S)NC3c2ccc(F)cc2)cc1 (configuration not stated) | · | · | · | · | 1.9% | ·
N#Cc1ccccc1OCC(=O)OCC(=O)c1ccc2c(c1)NC(=O)CO2 | 16.0 | 6.5 | -0.3% | 6.9 | -1.0% | 4.8%
C=CCC1C=CCC(CC=C)N1C(=O)c1ccccc1[N+](=O)[O-] (configuration not stated) | -18.5 | -8.3 | ? | -1.4 | 2.2% | 13µM*
COc1ccc(C(=O)N2CCN(S(=O)(=O)c3cc(Cl)ccc3OC)CC2)cc1 | 12.2 | -0.8 | -33.4% | 3.2 | 6.8% | 1.2%
O=C(c1ccc(CSc2nc3ccncc3n2Cc2ccccc2)cc1)N1CCCCCC1 | · | · | 16.4µM* | · | 0.0% | 9.2µM*
CCNC(=S)Nc1ccc(OCc2nc3ccccc3s2)cc1 | 8.7 | -17.9 | 23.1µM* | -2.0 | · | 16.4µM*
CCN1CCN(Cc2nc3cc(NC(=O)c4cc(OC)c(OC)c(OC)c4)ccc3n2CC)CC1 | · | · | -16.3% | · | 4.7% | -19.2%
CCOC(=O)[C@]12CCCC=C1N(Cc1ccccc1)C(=O)[C@H](CC(=O)NCc1ccc(OC)c(OC)c1)C2 | ? | -17.7 | ? | -14.4 | · | ?
O=C(Nc1cc(=O)[nH]c2nc(-c3ccc(Cl)cc3)nn12)c1ccccc1 | 22.7 | 5.9 | ? | 5.5 | · | -28.8%
O=C(Cc1ccccc1Cl)Nc1cccc(S(=O)(=O)N2CCCCCC2)c1 | -51.9* | 1.4 | -5.7% | 5.4 | -1.6% | -6.9%
S=c1nc(C2CCCCC2)n(-c2ccccc2)[nH]1 | 18.9 | 4.2 | 23.1µM* | 2.1 | 3.5% | ?
COC(=O)c1ccc(NC(=O)c2c(NCc3cccc(F)c3)sc3c2CCCC3)cc1 | · | · | 16.4µM* | · | 7.6% | 20.6µM*
CCCCNC(=O)CSc1nc2ccccc2c(=O)n1Cc1ccc2c(c1)OCO2 | 7.5 | 3.7 | -12.4% | -3.3 | -1.0% | -26.5%
COc1ccc(C2NC(=O)NC(C)=C2C(=O)OC2CCCC(C)C2)cc1 (configuration not stated) | ? | -1.7 | ? | 4.1 | · | ?
N/C(=N\OC(=O)c1cccc2ccccc12)c1ccncc1 | -29.6 | 9.1 | -17.2% | · | · | -24.6%
